In PubChem BioAssay AID588674 (Broad Institute, 2011) one finds inhibition data, which are given here for 80 molecules.

Molecules are shown by their SMILES. The campaign covered roughly 360,000 compounds. About 1,800 (0.5%) were called active.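 Rule for the calls: active = mean inhibition of at least 75% with every replicate also reaching 75%; inconclusive = mean inhibition at least 75% but some replicate below; inactive = mean inhibition below 75%.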 The list comes from a sample in which actives are over-represented; it also holds similar structures and randomly drawn compounds.

The experiment in a line: Shn3 3'UTR reporter decrease in osteoblasts – cell-based, Clone20 osteoblasts, firefly luciferase, set 2, Schnurri-3 inhibitor project, primary screen (AID 588674).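 Note: 0% = median of neutral control wells and 100% = pilot-screen positive control compound.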 Particulars: Clone20 osteoblast Shn3 3'UTR firefly luciferase, 24 h; at 12.5 µM; hits give high values.
As a reminder, the inhibition is the drop in the measured response relative to a control, in per cent. Consider `O=C(NCC1CCCCC1)c1cc(S(=O)(=O)N2CCCCC2)ccc1N1CCOCC1`, for which the inhibition is -9.53% (inactive).
`Cc1ccccc1C(=O)N1CCN(c2ccc(NC(=O)c3cccs3)cc2)CC1`: the inhibition was 23.5% (inactive).
Regarding `Cn1c2ccc(F)cc2c2nnc(NN)nc21`, the inhibition was -1.82% (inactive).
In the case of `CC(C)c1ccc(Cc2nnc(NCCCO)[nH]c2=O)cc1` it was 7.96% (inactive).
Under `COCCCNC(=O)Cn1cc(C(=O)C2CC2)c2ccccc21` stands 11.6% (inactive); under `O=C(NCc1cccs1)c1ccc2c(c1)ncn2C1CCCC1`, -25.6% (inactive).
Under `C/C=C(/C)C(=O)O[C@@H]1c2cc3c(c4c2[C@@]2(CO4)C(=O)C(OC)=C(OC)C=C2C[C@@H](C)[C@H]1C)OCO3` stands -16.2% (inactive).
Consider `CC(OC(=O)c1cccnc1Cl)C(=O)NC1CCCCC1` (stereo not given), for which the inhibition is -10.8% (inactive).
For `Cc1c(CC(=O)NCC(=O)NCC(=O)O)c(=O)oc2cc3oc4c(c3cc12)CCCC4`, the inhibition was -25.9% (inactive).
Under `CC(CCc1ccccc1)NC(=O)COC(=O)c1ccc(F)cc1` (stereo not given) stands -0.45% (inactive); under `Cn1c(=O)c2c(ncn2CC(COCc2ccccc2Cl)OCc2ccccc2Cl)n(C)c1=O` (stereo not given), 13% (inactive); under `Cc1cc(C)nc(SC(C)C(=O)N/N=C/c2cccs2)n1` (stereo not given), 4.78% (inactive).
Regarding `COc1ccccc1NC(=O)C(C)OC(=O)c1ccc(-n2cnnn2)cc1` (stereo not given), the inhibition is 1.76% (inactive).
As to `CCCOC(=O)c1[nH]c2c(c1C)C(=O)CC(c1cccs1)C2` (stereo not given), the inhibition is 24.4% (inactive).
Take `CCOC(=O)C(=Cc1ccccc1)C(=O)c1ccccc1`: the inhibition is 40.1% (inactive).
In the case of `Cc1cccc(NC(=O)c2nc(S(=O)(=O)Cc3ccccc3)ncc2Cl)c1` it was 96.9% (active).
With `COc1ccc(NC(=O)/C(Cl)=C(/Cl)S(=O)Cc2ccc(C)cc2)cn1` (stereo not given), the inhibition was 96.6% (active).
Under `Cc1ccc(S(=O)(=O)/N=C(/NC(=S)Nc2c(C)n(C)n(-c3ccccc3)c2=O)c2ccccc2)cc1` stands -6.62% (inactive); under `CSc1ccccc1NC(=O)c1ccc2c(c1)CCN2S(C)(=O)=O`, -16.4% (inactive); under `Cc1cccc(N2CCN(C(=O)CCS(=O)(=O)c3ccc4c(c3)NC(=O)C(C)S4)CC2)c1C` (stereo not given), 78.8% (inactive).
As for `Cc1ccc(C)c(N2CCN(C(=O)CCCn3c(=O)c4cccn4c4cccnc43)CC2)c1`, the inhibition was 8.64% (inactive).
For the molecule `Cc1ncoc1C(=O)NCCC(c1ccccc1)c1ccccc1`, the inhibition is 17.9% (inactive).
With `O=C(O)c1[nH]c2ccccc2c1C(c1cccc(O)c1)c1c(C(=O)O)[nH]c2ccccc12`, the inhibition was 0.858% (inactive).
Consider `CNc1nc(SC)nc(N(C#N)CC(=O)OC)n1`, for which the inhibition is -9.64% (inactive).
In the case of `Cc1ccc(CS(=O)(=O)c2ncc(Cl)c(C(=O)Nc3nnc(C)s3)n2)cc1` it was 98.8% (active); in that of `COC(=O)CC(CC(=O)OC)n1cccc1`, -11.6% (inactive); in that of `Cc1ccccc1C(=O)NC(=S)Nc1ccc(N2CCN(C(=O)c3ccccc3)CC2)cc1`, 88.5% (active).
As for `CCn1c(NCCc2ccc(OC)c(OC)c2)nc2c1c(=O)n(C)c(=O)n2C`, the inhibition was 63.1% (inactive).
Under `Cc1cc(=O)oc2cc(OC(C)C(=O)Nc3ccc(N4CCOCC4)cc3)ccc12` (stereo not given) stands 10% (inactive); under `COc1ccc(OC)c(Nc2nc(-c3ccc(O)c(O)c3)cs2)c1`, 97.4% (active).
Under `CN(C)C(=O)CCc1ccc2c3c([nH]c2c1)[C@]1(C)[C@@H](C(=O)N2CCOCC2)C[C@H](CC(=O)NCCc2ccccn2)C(=O)N1CC3` stands -11.8% (inactive).
Consider `O=C(CCNS(=O)(=O)c1cccs1)N1CCN(c2ccc(F)cc2)CC1`, for which the inhibition was -1.48% (inactive).
Under `CC(=O)N1CCCc2cc(S(=O)(=O)CCC(=O)N3CCN(c4ccccc4)CC3)ccc21` stands -3.7% (inactive); under `O=c1cc(CN2CCCCCCC2)c2c(ccc3ccccc32)o1`, 21.3% (inactive).
As to `N#Cc1c(-c2ccccc2)nc(SCc2cccc(C(F)(F)F)c2)[nH]c1=O`, the inhibition was -18.7% (inactive).
Regarding `FC(F)(F)c1cccc(-c2nc(COc3ccc(Cl)cc3Cl)no2)c1`, the inhibition is 6.45% (inactive).
Under `Cc1ccc(NC(=O)CN(C)CC(=O)Nc2cccc(F)c2)cc1[N+](=O)[O-]` stands 90.8% (active).
In the case of `Fc1cccc2ncnc(OCc3ccccc3)c12` it was 18% (inactive).
Consider `CC1(C)OC(=O)N2CCc3ccccc3C21C` (stereo not given), for which the inhibition was -7.85% (inactive).
Under `CCn1nc(C)c(CNC(=O)C2CCC(=O)N(Cc3cccc(F)c3)C2)c1C` (stereo not given) stands -6.25% (inactive); under `O=C(CN1C(=O)NC2(CCOc3ccccc32)C1=O)Nc1cccc([N+](=O)[O-])c1` (stereo not given), 89.4% (active); under `Cc1cc(-n2nc(C)cc2C)n2ncc(-c3ccccc3)c2n1`, -43% (inactive).
As for `COCc1c(C(=O)N/N=C\c2cccnc2)nnn1-c1nonc1N`, the inhibition is 9.7% (inactive).
Regarding `O=C(NCCSCc1ccccc1)c1ccc(Cl)c(S(=O)(=O)N2CCOCC2)c1`, the inhibition was 10.8% (inactive).
In the case of `Cc1nc2ccccc2cc1OCc1ccc(F)cc1` it was 85.8% (active).
In the case of `O=C(OCCN1C(=O)c2ccccc2C1=O)[C@@H]1CC(O)CN1S(=O)(=O)c1ccccc1[N+](=O)[O-]` (stereo not given in full) it was -5.63% (inactive); in that of `NS(=O)(=O)c1ccc(NC(=O)COC(=O)c2ccco2)cc1`, 2.57% (inactive).
Regarding `Cc1ccc(NC(=O)c2sccc2C)cc1[N+](=O)[O-]`, the inhibition was -83.1% (inactive).
Under `OCc1n[nH]c(CO)n1` stands -14.1% (inactive); under `C[C@H]1CN([C@@H](C)CO)C(=O)CCCn2cc(nn2)CO[C@@H]1CN(C)S(=O)(=O)c1cccs1`, -17.2% (inactive).
Under `Fc1ccc2[nH]c3c(N4CCSCC4)ncnc3c2c1` stands 89.7% (active); under `COc1ccc(CCNC(=O)C(=O)NCC2CCNCC2)cc1OC`, -3.81% (inactive).
Consider `CS/C(=C\C(=O)c1ccco1)Nc1ccccc1Cl`, for which the inhibition was -15.1% (inactive).
Under `CCOc1ccc(C(CCc2ccccc2)NC(=O)c2ccc(OC)c(OC)c2)cc1OCC` (stereo not given) stands 20% (inactive); under `CC(C)(C)Nc1nc(-c2ccccn2)nc2ccccc12`, 89.7% (active); under `O=C(NCc1ccc(F)cc1)c1cc(C2CCCCN2C(=O)c2cccs2)on1` (stereo not given), 4.41% (inactive).
Under `COc1ccc(NC(=O)C2Cc3c(-c4ccc5c(c4)OCO5)ccnc3O2)cn1` (stereo not given) stands 15.8% (inactive); under `COc1cccc(CNC(=O)C(=O)NCCC2CCCCN2S(=O)(=O)c2ccc(C)cc2)c1` (stereo not given), 13.1% (inactive).
Take `COc1ccc(CC(N)c2csc(NC(=O)Cc3ccccc3)n2)cc1` (stereo not given): the inhibition was -16.8% (inactive).
`COc1ccc(C)cc1-n1nnnc1SCC(=O)c1cc(C)n(Cc2ccco2)c1C`: the inhibition is 3.21% (inactive).
Consider `Cc1ccc(C)c(S(=O)(=O)N2CCN(c3ncnc4sccc34)CC2)c1`, for which the inhibition was 86.3% (active).
`C=CCn1c(=O)c2ccccc2n2c(SCC(=O)N3CCCc4ccccc43)nnc12`: the inhibition is -3.54% (inactive).
Under `O=C(NC1=CC(=O)c2ccccc2C1=O)c1ccccc1` stands 93.6% (active).
Under `C[C@H]([C@@H](O)[C@@H](O)[C@@H](C)C(C)(C)C)[C@H]1CC[C@H]2C3CC[C@H]4C[C@H](OS(=O)(=O)O)[C@@H](OS(=O)(=O)O)C[C@]4(C)[C@H]3CC[C@]12C` (stereo not given in full) stands -9.66% (inactive); under `CN(C)C=NC(=O)c1cccn1-c1ncc(C(F)(F)F)cc1Cl`, -4.23% (inactive); under `Cc1cc(C)c(S(=O)(=O)N2CCCC2CNC(=O)c2ccc3c(c2)OCO3)c(C)c1` (stereo not given), 7.24% (inactive).
In the case of `N#Cc1ccc(S(=O)(=O)NCC(=O)OCC(=O)NCCc2ccccc2)cc1` it was 1.43% (inactive); in that of `COc1cccc2sc(N(CCCN(C)C)C(=O)CCS(=O)(=O)c3ccccc3)nc12`, 97.2% (active); in that of `CC(=O)N1c2ccc(S(=O)(=O)N3CCC(C(=O)N4CCN(c5ccccc5)CC4)CC3)cc2CC1C` (stereo not given), 74.2% (inactive).
On to `Cc1[nH]c2ccccc2c1-c1ccc(Cl)nn1`, for which the inhibition is -0.142% (inactive).
In the case of `CCOc1ccc(N(C)S(=O)(=O)c2cnc[nH]2)cc1` it was 14% (inactive); in that of `O=C(CSc1nnnn1-c1ccccc1)NCc1ccco1`, 4.12% (inactive).
As to `COC(=O)c1sc(C(F)(F)F)c(-c2ccccc2)c1S(=O)(=O)N(C)C`, the inhibition is 10.9% (inactive).
Under `CCOc1c(Nc2cccc(Cl)c2)c(=O)c1=O` stands -16.6% (inactive); under `Cc1ccc(-c2cn3cc(C)ccc3n2)cc1`, 89% (active); under `O=C(CN1CCN(C(=O)C2CCCO2)CC1)Nc1c(Cl)cccc1Cl` (stereo not given), 1.7% (inactive).
As to `O=C(Cc1ccccc1)NNC(=O)C1CCN(c2ncccn2)CC1`, the inhibition was -8.28% (inactive).
In the case of `NC1=CC(=O)C(=O)c2cccnc21` it was 96.6% (active); in that of `CCCCCCCCCCOC(=O)C[N+](C)(C)CC1CCCCC1O` (stereo not given), 2.65% (inactive).
On to `C=CCSc1nc(N)cc(=O)[nH]1`, for which the inhibition is 15.2% (inactive).
